# Screening results: PubChem, National Center for Advancing Translational Sciences (NCATS)
# IL1B secr inh = inflammasome signaling inhibition, IL-1 beta readout; THP-1 LPS/ATP IL-1B secretion, AlphaLISA, 16 h; active compounds read low; activity change, % at 57.5 µM; 4.7% of 360,000 active; AID 743279; in the data active means activity change below about -50%; inconclusive means mostly about -30% to -49%; further: on the % scale 0 is the no-effect control and ±100 the full control effect
#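 THP-1 cells pretreated 1 hr with compounds (up to 57.5 uM final), then stimulated with LPS (250 ng/mL final) plus ATP (1.25 mM final); secreted IL-1B measured by AlphaLISA after 16 hr, decreased signal indicating inhibition.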
# TDP1 cell noCPT = qHTS for Inhibitors of human tyrosyl-DNA phosphodiesterase 1 (TDP1): qHTS in cells in absence of CPT | 15% of 420,000 active | DT40 Tdp1-/- hTDP1 cells, no CPT, ATP luminescence, 48 h | Potency, µM (top dose mostly 46.2 µM), for inactives: top-dose activity change, negative = growth inhibition, actives largely listed as inhibitors; further: potency means the concentration at half of the fitted maximal effect; on the % scale 0 is the no-effect control and ±100 the full control effect; nearly all actives have a fitted effect of over 55% in size
#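 Chicken DT40 Tdp1-/- cells complemented with human TDP1, screened without camptothecin (DMSO vehicle only), 400 cells/well. Compounds pin-transferred, cells incubated at 37 °C for at least 48 hr. Growth read as ATP-dependent luminescence (CellTiter-Glo, 30 min at RT).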
# HepG2 viability = HepG2 cytotoxicity, counter-screen for TGF-b inhibitors; HepG2 CAGA-GFP viability, ATP luminescence, 18 h; 0.76% of 410,000 active; Potency, µM (series often up to 46.1 µM), for the others: at the highest dose activity change, negative = cytotoxicity, most hits filed as cytotoxic; further: potency means the concentration at half of the fitted maximal effect
#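 CellTiter-Glo luminescence gave cytotoxicity after 18 hours at 37 degrees C. The cells were HepG2 CAGA-GFP in 1% FBS DMEM, stimulated with 500 pg/mL TGF-beta after compound addition. %Activity was normalised to no-cell wells (complete cell-killing) and DMSO (no toxicity), and curves were fitted and classified.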
# TDP1 cell CPT = DT40-hTDP1 cell growth loss with CPT; chicken DT40 Tdp1-/-;hTDP1 cells + 20 nM CPT, ATP luminescence, 48 h; Potency, µM (highest dose often 46.2 µM), inactives show at the highest dose activity change, negative = growth inhibition, most hits filed as inhibitors; 12% of 420,000 active; AID 686979; further: potency means the concentration at half of the fitted maximal effect; on the % scale 0 is the no-effect control and ±100 the full control effect; nearly all actives have a fitted effect of over 55% in size
#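 Cell growth measured by CellTiter-Glo luminescence after a minimum 48 h, 37 C compound exposure with 20 nM CPT in Tdp1-knockout DT40 cells stably expressing hTDP1, seeded 400/well; qHTS titration format.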
# TGFb SMAD3 inh = TGF-b pathway inhibition | HepG2 CAGA-GFP TGF-b/SMAD3 reporter, GFP fluorescence, 18 h; TGF-beta stimulated, 500 pg/mL final | Potency, µM (doses to about 46.1 µM), inactives show at the top dose activity, negative = inhibition, actives largely listed as inhibitors | 1.2% of 410,000 active; further: potency means the concentration at half of the fitted maximal effect; on the % scale 0 is the no-effect control and ±100 the full control effect; nearly all actives have a fitted effect of over 65% in size
#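 Per well, imaged GFP fluorescence of HEPG2 CAGA-GFP cells gives the signal; cells get compound, then TGF-beta (500 pg/mL final), 18 h at 37 degrees C; %Activity versus -TGF-beta and +DMSO controls.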
# TDP1 block = inhibitors of human tyrosyl-DNA phosphodiesterase TDP1. Q9NUW8. recombinant TDP1, AlphaScreen DNA substrate cleavage. Potency, µM (top dose mostly 130 µM), without a hit: top-dose activity change, negative = inhibition, usual class: inhibitors. 0.28% of 350,000 active. AID 485290; further: potency means the concentration at half of the fitted maximal effect; on the % scale 0 is the no-effect control and ±100 the full control effect; nearly all actives have a fitted effect of over 40% in size
# Target sequence (Q9NUW8 whole entry, looked up): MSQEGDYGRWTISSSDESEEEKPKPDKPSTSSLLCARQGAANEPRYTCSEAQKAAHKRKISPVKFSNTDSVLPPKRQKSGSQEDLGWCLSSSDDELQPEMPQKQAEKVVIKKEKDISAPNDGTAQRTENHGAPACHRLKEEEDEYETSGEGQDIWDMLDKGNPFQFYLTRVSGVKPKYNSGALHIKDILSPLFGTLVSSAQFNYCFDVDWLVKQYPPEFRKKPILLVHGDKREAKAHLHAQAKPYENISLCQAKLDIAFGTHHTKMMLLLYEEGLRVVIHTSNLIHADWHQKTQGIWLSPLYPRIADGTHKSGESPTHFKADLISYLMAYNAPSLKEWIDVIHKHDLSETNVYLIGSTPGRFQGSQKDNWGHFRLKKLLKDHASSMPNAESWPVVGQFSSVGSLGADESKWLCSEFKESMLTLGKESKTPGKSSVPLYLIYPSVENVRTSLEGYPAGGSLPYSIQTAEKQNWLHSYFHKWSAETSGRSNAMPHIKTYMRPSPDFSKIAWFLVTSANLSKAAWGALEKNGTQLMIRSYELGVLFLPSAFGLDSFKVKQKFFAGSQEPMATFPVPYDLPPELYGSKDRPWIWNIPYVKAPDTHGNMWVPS
#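 Here, a 5' biotin and 3' phosphotyrosine-FITC DNA oligonucleotide reports Tdp1 activity: intact substrate bridges AlphaScreen beads, while cleavage leaves a 3' phosphate and drops signal. All incubations at room temperature.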
# An asterisk follows results filed as active; i = inactive; ? = inconclusive; / = no result shown; [ ] = another dose, or the depositor's remark. Rows were chosen to be rich in hits. Some 19% of all compounds tested hit in one or more screens of this group. Unless noted, the call rests on the fitted dose curve; in most records, active means well fitted curve in the direction sought with a large enough effect; inconclusive means small, poorly fitted or top-dose-only effect, or another doubt; inactive means no such curve, though single readings can be large; an effect the other way counts as inactive or inconclusive.
SMILES,IL1B secr inh,TDP1 cell noCPT,HepG2 viability,TDP1 cell CPT,TGFb SMAD3 inh,TDP1 block
CCOCCCn1c(SCC(=O)Nc2ccc(C(C)C)cc2)nc2c(sc3ccccc32)c1=O,/,?,-6%,-23%,-22%,1%
O=C(CN1C(=O)COc2ccccc21)Nc1ccc(N2CCOCC2)cc1,-18,9%,-2%,21%,-29%,3%[56.1 µM]
CCOc1cc(/C=N/Nc2nc(-c3cccc(S(=O)(=O)N4CCCC4)c3)cs2)ccc1O,-83*,8.2µM*,-2%,13µM*,?,-4%
Clc1ccc(OCCN2CCCCC2)cc1Cl,35,?,-1%,-21%,-1%,-6%
COc1ccc(NC(=O)c2cc(-c3cc(F)ccc3OC(C)C)n[nH]2)c(C)c1,-26,16µM*,0%,?,1%,/
CCCc1cc(NCc2ccccn2)n2c(nc3ccccc32)c1C#N,-10,18µM*,1%,?,14%,3%
O=C(O)[C@H](Cc1ccccc1)N1C(=O)c2c(Cl)c(Cl)c(Cl)c(Cl)c2C1=O,2,-3%,-15%,-13%,-5%,/
COc1cccc(-c2ccc(NC(=O)C3CCCN(Cc4cnn(C(C)C)c4)C3)cc2)c1 (centres undefined),-79*,?,-62%,23µM*,?,6%[56.1 µM]
O=C(NCc1ccccc1)N(Cc1cc2cc3c(cc2[nH]c1=O)OCO3)CC1CCCO1 (centres undefined),-10,?,-5%,-28%,-7%,2%
COc1ccccc1Cc1c(-c2ccc(F)cc2)nc2ccc(Cl)cn12,26,?,-10%,?,-17%,/
CN(C)S(=O)(=O)c1ccc2c(c1)/C(=C/c1cc3c([nH]1)CCCC3)C(=O)N2,-11,3.3µM*,3%,4.6µM*,77%,12%[56.1 µM]
Cc1cc(C)nc(N2CCN(S(=O)(=O)c3ccc(F)cc3)CC2)n1,-6,?,-22%,?,-5%,/
Cc1cccc(NC(=O)C2C3CCCCC32)c1 (centres undefined),-16,-3%,-13%,-6%,-13%,/
Cc1ccc(OCc2nnc(SCc3ccc(C#N)cc3)n2-c2ccc(C)cc2)cc1,-19,16µM*,-32%,?,?,0%
Cc1ccccc1NC(=O)c1c(C)nc(SCC(=O)OCc2ccccc2)c(C#N)c1-c1ccc(F)cc1,6,15µM*,-10%,?,-5%,?
CCOC(=O)c1cc(-c2ccccc2)n(-c2cccc(C(=O)NC(C)(C)C)c2)c1C,/,?,-11%,?,-1%,5%
COc1cccc(N2CCN(C(=O)C3CCC(=O)N(C4CCCCCC4)C3)CC2)c1 (centres undefined),i,18µM*,8%,15µM*,-28%,3%
CCCCCC1CCC(c2n[nH]c(=S)n2C)CC1 (centres undefined),4,2.9µM*,3%,7.3µM*,-9%,5%
COC(=O)[C@@H]1CC[C@H](C)[C@@H](c2ccc(C)cc2)N1C(=O)c1ccc(/C=N\O[C@@H](C)c2cn([C@H]3COC[C@H]3O)nn2)cc1,/,/,/,/,/,7%[21 µM]
CN(CC(=O)Nc1ccc(Cl)c(C(F)(F)F)c1)C(=O)c1cnccn1,-24,?,-4%,?,-7%,0%
CN(C)c1ccc(-c2ccnc3c2CC(C)(C(=O)Nc2ccc(F)c(Cl)c2)O3)cc1 (centres undefined),23,?,-21%,?,?,/
COc1cccc(NC(=O)c2ncc(Cl)c(Cl)c2Cl)c1,-15,5.2µM*,7%,7.3µM*,0%,6%
Cc1ccc2nc(N(Cc3cccnc3)C(=O)CCS(=O)(=O)c3ccccc3)sc2c1,/,16µM*,-25%,?,-27%,3%
O=C(C#Cc1ccccc1)c1ccco1,-101*,0.58µM*,11µM*,1.3µM*,3.2µM*,10%
CCC12C(=Nc3c(Cl)cccc31)C[C@@H]1CCN3C(=O)CCC[C@H]2[C@H]13 (some centres undefined),14,?,-1%,?,21%,/
SMILES,IL1B secr inh,TDP1 cell noCPT,HepG2 viability,TDP1 cell CPT,TGFb SMAD3 inh,TDP1 block
COCc1ccc(O)c2ncccc12,118,4.6µM*,-77%,4.6µM*,1.6µM*,8%
CC(=O)Nc1ccc(-c2ccnc3c2CC(C(=O)Nc2cccc(Oc4ccccc4)c2)O3)cc1 (centres undefined),?,21µM*,-14%,?,-23%,/
COc1ccc(NC(=O)c2nc(SC)ncc2Cl)cc1,2,1%,-18%,-14%,4%,/
N#Cc1ccc(C(=O)N2CCCCC2c2cc(C(=O)Nc3ccc4c(c3)OCO4)no2)cc1 (centres undefined),-16,23µM*,-9%,?,4%,/
CN(c1ccc(OCC(=O)OCC(=O)NC2CCCC2)cc1)S(=O)(=O)c1ccc2ccccc2c1,0,-11%,-9%,-21%,0%,-3%
Cc1cc(Cl)ccc1OCCCC(=O)NNC(=O)c1ccccc1O,63,23µM*,-9%,?,-18%,-2%
COc1ccc(OC)c(S(=O)(=O)N2CCN(Cc3nc4ccc(C)cc4o3)CC2)c1,/,-11%,-9%,?,?,4%
Cc1ccc(Sc2c([N+](=O)[O-])c(=O)n(C)c3ccccc23)cc1,3,13µM*,-46%,15µM*,?,/
CCN1C[C@@H]2[C@@H]3C(=O)N(Cc4ccccc4)C(=O)[C@@H]3[C@](C)(C(=O)OC)N2C1=NC,17,1%,10%,6%,-13%,/
COc1ccc(CC(=O)N(Cc2ccccc2)c2cccc(C)c2)cc1OC,?,15µM*,-5%,?,5%,2%
O=C(Cc1ccccc1)c1nnc(-c2ccccc2)o1,2,-13%,11%,12%,36%,5%
CCc1ccc(-n2c(=O)c3c4c(sc3n(CC(=O)N3CCC(C)CC3)c2=O)CCC4)cc1,/,-5%,1%,3%,0%,1%
Cc1c(C(=O)NCc2ccc(Cl)cc2)sc2nc3n(c(=O)c12)CCCC3,/,16µM*,-15%,?,/,3%
CCc1cccc(C)c1NC(=O)CSc1nc2ccccc2nc1Cc1ccccc1,/,16µM*,-9%,?,?,0%
CCOC(=O)N1CCN(C(=O)/C=C/c2c(C)nn(-c3ccc(F)cc3)c2Cl)CC1,0,13µM*,0%,?,0%,0%
Cc1nc(N2CCN(S(=O)(=O)c3ccc(Br)cc3)CC2)c2c(C)c(C)sc2n1,21,?,-8%,21µM*,-17%,2%
